From PMC9911399, “Two distinct binding modes provide the RNA-binding protein RbFox with extraordinary sequence specificity”
Numbering of substitutions follows the chain as printed; changes in the protein carry UniProt numbers. The full ranking holds about 16,000 sequences; the median of “ka relative to ugcaugu” is about 0.096, and the highest 2% start at about 0.35. This excerpt belongs to a sample that is enriched for the highest values.

T1: RBFOX1 RRM RbFoxmut (Fox-RRM*) (Homo sapiens, UniProt Q9NWB1 109-208, R118D;E147R;N151S;E152T)
T1 sequence: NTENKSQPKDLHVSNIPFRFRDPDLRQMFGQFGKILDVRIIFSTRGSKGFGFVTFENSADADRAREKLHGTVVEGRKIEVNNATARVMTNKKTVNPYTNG

B1: UCCCACC (DNA:RNA)
RNA: GGGAGACCGGAAUUCAGAUUGUCCUCCCACCUUAAAUCCCGUCGUAGCCACCA
DNA 1: CAATCTGAATTCCGGTCTCCC
DNA 2: TGGTGGCTACGACGGGATT
B2: GAGACGU (DNA:RNA)
RNA: GGGAGACCGGAAUUCAGAUUGUCCGAGACGUUUAAAUCCCGUCGUAGCCACCA
DNA 1: CAATCTGAATTCCGGTCTCCC
DNA 2: TGGTGGCTACGACGGGATT
B3: CGUCCCU (DNA:RNA)
RNA: B2 RNA with G25C, A26G, G27U, A28C, G30C
DNA 1: CAATCTGAATTCCGGTCTCCC
DNA 2: TGGTGGCTACGACGGGATT
B4: ACGGCGC (DNA:RNA)
RNA: B2 RNA with G25A, A26C, A28G, U31C
DNA 1: CAATCTGAATTCCGGTCTCCC
DNA 2: TGGTGGCTACGACGGGATT
B5: AGAGAUA (DNA:RNA)
RNA: B1 RNA with U25A, C26G, C27A, C28G, C30U, C31A
DNA 1: CAATCTGAATTCCGGTCTCCC
DNA 2: TGGTGGCTACGACGGGATT
B6: AAUCCAU (DNA:RNA)
RNA: B2 RNA with G25A, G27U, A28C, G30A
DNA 1: CAATCTGAATTCCGGTCTCCC
DNA 2: TGGTGGCTACGACGGGATT
B7: GGAAACG (DNA:RNA)
RNA: B2 RNA with A26G, G27A, C29A, G30C, U31G
DNA 1: CAATCTGAATTCCGGTCTCCC
DNA 2: TGGTGGCTACGACGGGATT
B8: ACGCCAA (DNA:RNA)
RNA: B2 RNA with G25A, A26C, A28C, G30A, U31A
DNA 1: CAATCTGAATTCCGGTCTCCC
DNA 2: TGGTGGCTACGACGGGATT
B9: GAUUCAG (DNA:RNA)
RNA: B2 RNA with G27U, A28U, G30A, U31G
DNA 1: CAATCTGAATTCCGGTCTCCC
DNA 2: TGGTGGCTACGACGGGATT
B10: GGAAUCA (DNA:RNA)
RNA: B2 RNA with A26G, G27A, C29U, G30C, U31A
DNA 1: CAATCTGAATTCCGGTCTCCC
DNA 2: TGGTGGCTACGACGGGATT
B11: GGCGUUG (DNA:RNA)
RNA: B2 RNA with A26G, G27C, A28G, C29U, G30U, U31G
DNA 1: CAATCTGAATTCCGGTCTCCC
DNA 2: TGGTGGCTACGACGGGATT
B12: GUUAUCA (DNA:RNA)
RNA: B2 RNA with A26U, G27U, C29U, G30C, U31A
DNA 1: CAATCTGAATTCCGGTCTCCC
DNA 2: TGGTGGCTACGACGGGATT
B13: GAAUCGA (DNA:RNA)
RNA: B2 RNA with G27A, A28U, U31A
DNA 1: CAATCTGAATTCCGGTCTCCC
DNA 2: TGGTGGCTACGACGGGATT
B14: CGAUCGA (DNA:RNA)
RNA: B2 RNA with G25C, A26G, G27A, A28U, U31A
DNA 1: CAATCTGAATTCCGGTCTCCC
DNA 2: TGGTGGCTACGACGGGATT
B15: GAACCAG (DNA:RNA)
RNA: B2 RNA with G27A, A28C, G30A, U31G
DNA 1: CAATCTGAATTCCGGTCTCCC
DNA 2: TGGTGGCTACGACGGGATT
B16: GUCAUCA (DNA:RNA)
RNA: B2 RNA with A26U, G27C, C29U, G30C, U31A
DNA 1: CAATCTGAATTCCGGTCTCCC
DNA 2: TGGTGGCTACGACGGGATT
B17: GAAUCAG (DNA:RNA)
RNA: B2 RNA with G27A, A28U, G30A, U31G
DNA 1: CAATCTGAATTCCGGTCTCCC
DNA 2: TGGTGGCTACGACGGGATT
B18: CCCGGCG (DNA:RNA)
RNA: B1 RNA with U25C, C28G, A29G, C31G
DNA 1: CAATCTGAATTCCGGTCTCCC
DNA 2: TGGTGGCTACGACGGGATT
B19: GGCGUCG (DNA:RNA)
RNA: B1 RNA with U25G, C26G, C28G, A29U, C31G
DNA 1: CAATCTGAATTCCGGTCTCCC
DNA 2: TGGTGGCTACGACGGGATT
B20: GAUCGAA (DNA:RNA)
RNA: B2 RNA with G27U, A28C, C29G, G30A, U31A
DNA 1: CAATCTGAATTCCGGTCTCCC
DNA 2: TGGTGGCTACGACGGGATT

target: T1, RBFOX1 RRM RbFoxmut (Fox-RRM*); assay: EMSA; HiTS-Eq, 1 nM pool, 10 min; buffer printed only for the single-RNA assays: 10 mM Tris pH 7.5, 150 mM NaCl, 3.4 mM EDTA, 0.001% NP-40, 30 C; conditions: tags: His6 N-terminal (pET28a); label: 5' 32P
How it was run: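 Purified wild-type or mutant RbFox RRM at increasing concentrations was equilibrated with 1 nM of 5′-radiolabelled RNA carrying 7 randomized nucleotides for 10 min in 50 µL. Unbound RNA was separated by 8% native PAGE and sequenced. Relative association constants came from read-count changes of each RNA species compared with the control reaction, normalised to the cognate motif.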

Question: B1 was tested. Which binding signal did it give?
Answer: The binding signal was 0.0864 KA relative to UGCAUGU.

Question: Which binding signal does the source give for B2 here?
Answer: Its binding signal is 0.0818 KA relative to UGCAUGU.

Question: B3 was tested. Which binding signal did it give?
Answer: Its binding signal is 0.0565 KA relative to UGCAUGU.

Question: With B4 as the binder, how does the binding signal read?
Answer: The binding signal was 0.119 KA relative to UGCAUGU.

Question: How did the binding signal turn out when B5 was run?
Answer: The binding signal was 0.15 KA relative to UGCAUGU.

Question: B6 was tested. Which binding signal did it give?
Answer: Its binding signal is 0.074 KA relative to UGCAUGU.

Question: Which binding signal does the source give for B7 here?
Answer: The binding signal was 0.0703 KA relative to UGCAUGU.

Question: With B8 as the binder, how does the binding signal read?
Answer: Its binding signal is 0.0795 KA relative to UGCAUGU.

Question: B9 was tested. Which binding signal did it give?
Answer: Its binding signal is 0.155 KA relative to UGCAUGU.

Question: For B10, which binding signal is on record?
Answer: The binding signal was 0.426 KA relative to UGCAUGU.

Question: How did the binding signal turn out when B11 was run?
Answer: The binding signal was 0.367 KA relative to UGCAUGU.

Question: For B12, which binding signal is on record?
Answer: Its binding signal is 0.18 KA relative to UGCAUGU.

Question: How did the binding signal turn out when B13 was run?
Answer: Its binding signal is 0.561 KA relative to UGCAUGU.

Question: Which binding signal does the source give for B14 here?
Answer: The binding signal was 0.0748 KA relative to UGCAUGU.

Question: B15 was tested. Which binding signal did it give?
Answer: The binding signal was 0.105 KA relative to UGCAUGU.

Question: With B16 as the binder, how does the binding signal read?
Answer: Its binding signal is 0.129 KA relative to UGCAUGU.

Question: How did the binding signal turn out when B17 was run?
Answer: The binding signal was 0.389 KA relative to UGCAUGU.

Question: For B18, which binding signal is on record?
Answer: Its binding signal is 0.098 KA relative to UGCAUGU.

Question: Which binding signal does the source give for B19 here?
Answer: The binding signal was 0.203 KA relative to UGCAUGU.

Question: Which binding signal does the source give for B20 here?
Answer: The binding signal was 0.113 KA relative to UGCAUGU.
